# In PubChem BioAssay:
# Calls of active or inactive are those of the source.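 The calls were made as follows, unless noted: active = fluorescence slope higher than the sample average by over 3 SD (cut at about -0.22 in these data, passing the limit was not always enough); inactive = the rest.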
# Key:
# [1] = inhibitors of TNFa-induced NFkB p65 translocation, primary screen, imaging, HUVEC, MLSMR starter and 10KST1 sets (AID 438;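 active = inhibition above 20% together with a positive visual image hit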;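 also: compound added about 3h40 before a 20 min TNFalpha stimulation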;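 as to inhibition: signal is the nuclear over cytoplasmic p65 intensity ratio per well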); conditions: HUVEC TNFa-induced p65 nuclear translocation; cell count: measured here: nuclei count (cytotoxicity indicator), at 2.08 µM; inhibition: at 2 µM, stronger effect = higher value, 0% TNFa-plus-vehicle, 100% no-TNFa wells
# [2] = reduction of polyQ htt aggregates in cells – imaging, exon1htt(103Q)mCFP cells, high-content imaging, primary screen (AID 483;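 active = visual image review flags a hit and inhibition of aggregation exceeds 20%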;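 also: compound exposure lasted 3 days before fixation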;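 as to nuclei count: percent of the per-plate median nuclei count of sample wells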); conditions: exon1htt(103Q)mCFP cell line, aggregate imaging, at 2 µM; inhibition of aggregation: stronger effect = higher value; nuclei count: measured here: cell count, toxicity
# [3] = endothelial E-selectin expression blockers – imaging, HUVEC, immunofluorescence, MLSMR starter and 10KST1 sets, primary screen (AID 487;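 active = visually confirmed hit in the image check and inhibition above 20%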;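 as to inhibition: signal is fraction of cell area covered by stained E-selectin grains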;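 as to nuclei count: 100% = median nuclei count of all wells on the same plate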); conditions: HUVEC TNFalpha-induced E-selectin immunofluorescence imaging, at 2 µM; inhibition: stronger effect = higher value; nuclei count: measured here: cell number, toxicity
# [4] = molecular target: Voltage-gated potassium channel subunit beta-2 (Rattus norvegicus) (UniProt P62483); experiment: inhibitors of rat Kvbeta2 reductase activity – biochemical, NADPH fluorescence, primary screen (AID 622); conditions: recombinant KvBeta, 4-cyanobenzaldehyde reduction, at 10 µM, stronger effect = higher value;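 also: slope of raw intensity against log time taken from 70 to 1610 s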
# [5] = molecular target: Voltage-gated potassium channel subunit beta-2 (Rattus norvegicus) (UniProt P62483); experiment: enhancers of rat Kvbeta2 NADPH turnover – biochemical, NADPH fluorescence, primary screen (AID 623;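 active = NADPH fluorescence slope more negative than the mean of all samples by about 3 SD, 99.7% confidence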;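 also: fluorescence intensity change per second fitted from 20 to 320 s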); conditions: Recombinant KvBeta, NADPH fluorescence decrease slope, 10 min; at 10 µM; stronger effect = lower value
# [6] = molecular target: Alpha-2C adrenergic receptor (Homo sapiens) (UniProt P18825); experiment: compounds altering alpha2C-coupled GIRK flux – cell-based, HEK293 alpha2C/GIRK1/2, thallium flux, primary screen (AID 624;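 active = fluorescence slope after compound addition differing from the mean of all screened samples at 99.7% confidence, in either direction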;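 also: slope of fluorescence ratio to pre-addition baseline per second over 15 to 24 s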); conditions: thallium flux BTC fluorescence, at 10 µM, actives lie on both sides
# [7] = blockers of RIG-like receptor reporter activation – cell-based, Sendai virus stimulus, luciferase, 10K MLSCN set, TLR/RLR signaling modifier project, primary screen (AID 602276;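 active = inhibition at or above 50% at 10 µM; inactive = inhibition below 50%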;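 also: firefly luciferase from ISG56 promoter only with Renilla not read in this screen; 0% = Sendai virus plus DMSO and 100% = medium plus DMSO without virus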); conditions: HEK293 RL24 IRF3 luciferase reporter, at 10 µM, stronger effect = higher value
# [8] = TLR3 IRF3 reporter activation blockers – cell-based, poly I:C stimulus, luciferase, 10K MLSCN set, primary screen (AID 602277;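 active = inhibition of the reporter signal at or above 50%; inactive = inhibition below 50%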); conditions: HEK293-TLR3 RL24 IRF3 luciferase reporter, at 10 µM, stronger effect = higher value
# Sequence of Alpha-2C adrenergic receptor (Homo sapiens) (P18825 whole entry, looked up): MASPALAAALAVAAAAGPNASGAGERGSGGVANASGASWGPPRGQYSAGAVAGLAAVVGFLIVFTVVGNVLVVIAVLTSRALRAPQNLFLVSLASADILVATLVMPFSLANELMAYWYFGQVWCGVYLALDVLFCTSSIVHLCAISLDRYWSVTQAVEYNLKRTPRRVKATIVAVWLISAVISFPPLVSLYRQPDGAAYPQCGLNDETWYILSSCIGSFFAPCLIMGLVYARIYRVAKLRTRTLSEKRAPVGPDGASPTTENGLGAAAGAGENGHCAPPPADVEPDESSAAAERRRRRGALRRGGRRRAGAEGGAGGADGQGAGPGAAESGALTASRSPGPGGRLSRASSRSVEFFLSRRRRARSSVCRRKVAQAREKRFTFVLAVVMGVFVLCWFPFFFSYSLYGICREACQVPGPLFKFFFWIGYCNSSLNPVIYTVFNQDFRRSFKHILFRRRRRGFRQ
# Sequence of Voltage-gated potassium channel subunit beta-2 (Rattus norvegicus) (P62483 whole entry, looked up): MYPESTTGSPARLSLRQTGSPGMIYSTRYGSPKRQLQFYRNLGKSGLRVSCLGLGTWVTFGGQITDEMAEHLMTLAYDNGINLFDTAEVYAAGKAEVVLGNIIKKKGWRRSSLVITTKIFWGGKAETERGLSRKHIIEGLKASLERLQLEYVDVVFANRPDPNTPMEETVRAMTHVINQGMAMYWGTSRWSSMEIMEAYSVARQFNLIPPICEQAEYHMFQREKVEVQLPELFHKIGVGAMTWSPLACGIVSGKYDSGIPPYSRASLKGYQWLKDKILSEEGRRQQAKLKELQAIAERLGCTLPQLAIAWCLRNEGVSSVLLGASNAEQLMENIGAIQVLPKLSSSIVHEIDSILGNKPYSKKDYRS
Structure (SMILES),cell count [1],inhibition [1],inhibition of aggregation [2],nuclei count [2] [%],inhibition [3],nuclei count [3] [%],fluorescence slope [4],NADPH fluorescence slope [5],slope [6],inhibition [7],inhibition [8]
O=C(NCc1ccccc1)C1CCCN(S(=O)(=O)c2cccnc2)C1 (stereo not drawn),230,-0.7% (inactive),0.8% (inactive),92.5,-59.6% (inactive),98.3,-0.549 (inactive),-1.4e-05 (inactive),0.0054 (inactive),5.96% (inactive),11% (inactive)
Cc1ccc(S(=O)(=O)C2(C(=O)Nc3cccnc3)CC2)cc1,579,8.8% (inactive),14.7% (inactive),93.3,-126% (inactive),98.8,-0.573 (inactive),-2.5e-05 (inactive),0.00528 (inactive),9.66% (inactive),28.7% (inactive)
CCn1c(SCC(=O)Nc2ccccc2F)nc2c(c1=O)SC(C)C2 (stereo not drawn),339,-2.2% (inactive),-3.7% (inactive),104,-2% (inactive),117,-0.554 (inactive),-3.3e-06 (inactive),0.00612 (inactive),3.68% (inactive),8.8% (inactive)
CCN(CC)CCOC(=O)c1cccc(OC)c1,249,4.3% (inactive),-8.4% (inactive),114,16.1% (inactive),98.7,-0.638 (inactive),-2.4e-05 (inactive),0.00412 (inactive),6.23% (inactive),14.4% (inactive)
CCOC(=O)c1sc(NC(=O)CSc2nnnn2-c2ccccc2)c(C(=O)OCC)c1C,425,-1.3% (inactive),12.5% (inactive),96.5,-467% (inactive),156,-0.567 (inactive),1.2e-05 (inactive),0.00928 (inactive),-15.7% (inactive),-15.7% (inactive)
CC(CN1CCCCC1)OC(=O)c1ccc2c(c1)OCO2 (stereo not drawn),639,4.9% (inactive),27.4% (inactive),70.8,-45.9% (inactive),103,-0.586 (inactive),-3.4e-05 (inactive),0.00425 (inactive),6.1% (inactive),-0.512% (inactive)
O=C(C1COc2ccccc2O1)N1CCCC1 (stereo not drawn),283,-8.4% (inactive),32.8% (active),83.7,-72.5% (inactive),99.2,-0.332 (inactive),1.7e-05 (inactive),0.0093 (inactive),-11.4% (inactive),3.67% (inactive)
CCOC(=O)c1cc(-c2nnc(-c3ccc(Oc4ccccc4)cc3)o2)c(C)nc1C,761,-3.9% (inactive),17.5% (inactive),102,-20.7% (inactive),110,-0.499 (inactive),-2.6e-05 (inactive),0.0114 (active),7.09% (inactive),12.2% (inactive)
Cc1ccc(S(=O)(=O)N2CCN(C(=O)CSc3nnnn3C)C2)cc1,348,-14.6% (inactive),1.4% (inactive),92.8,-89.7% (inactive),113,-0.35 (inactive),5.7e-06 (inactive),0.00463 (inactive),6.82% (inactive),20.3% (inactive)
CCOC(=O)N1CCC(NC(=O)Cc2ccc(-n3c(=O)[nH]c4ccccc4c3=O)cc2)CC1,753,-5.8% (inactive),-8.3% (inactive),112,-35.8% (inactive),115,-0.527 (inactive),-1.5e-05 (inactive),0.00585 (inactive),0.617% (inactive),-10.4% (inactive)
C=CCNc1oc(-c2cccc3ccccc23)nc1C#N,365,-0.4% (inactive),9.2% (inactive),98.8,-110% (inactive),97.4,-0.0687 (active),1.5e-06 (inactive),0.00477 (inactive),-4.72% (inactive),-35.7% (inactive)
CCOC(=O)N1CCN(Cc2nc3c(c(=O)n(C)c(=O)n3C)n2Cc2ccc(F)cc2)CC1,697,0.3% (inactive),-1.6% (inactive),91.7,-23.4% (inactive),123,-0.557 (inactive),-3.3e-05 (inactive),0.00745 (inactive),16.7% (inactive),39.9% (inactive)
COc1ccc(-c2noc(-c3ccccc3C(=O)Nc3cccnc3)n2)cc1,218,6.7% (inactive),0.1% (inactive),87.6,-54.7% (inactive),95.3,-0.601 (inactive),1.8e-05 (inactive),0.00583 (inactive),12.1% (inactive),12.9% (inactive)
CC(C)c1nc(N2CCN(C(=O)c3ccco3)CC2)c2c3c(sc2n1)CCCC3,748,-9.7% (inactive),-12.3% (inactive),94.5,-7.6% (inactive),103,-0.486 (inactive),5.1e-05 (inactive),0.00628 (inactive),15.9% (inactive),-5.95% (inactive)
Cc1ccc2c(c1)CCCN2C(=O)C1CCCO1 (stereo not drawn),354,-6.4% (inactive),7.6% (inactive),95,-84.4% (inactive),86.9,-0.417 (inactive),-4e-05 (inactive),0.00423 (inactive),10.7% (inactive),17.6% (inactive)
CCC(=O)Nc1cc(C(=O)NCC2CCCN2CC)c(OC)cc1N(C)C (stereo not drawn),448,-0.5% (inactive),-23.1% (inactive),98.8,-37.7% (inactive),104,-0.525 (inactive),1.6e-05 (inactive),0.00562 (inactive),0.262% (inactive),6.05% (inactive)
O=C(CSc1nnnn1C1CCCC1)NCc1ccc2c(c1)OCO2,816,-13.2% (inactive),3% (inactive),87.9,-15.5% (inactive),138,-0.475 (inactive),-4.8e-05 (inactive),0.00594 (inactive),1% (inactive),22.3% (inactive)
CCOc1ccc(-c2nc(S(=O)(=O)c3ccccc3)c(NCc3cccnc3)o2)cc1,621,0.6% (inactive),-7.9% (inactive),105,-59% (inactive),109,-0.534 (inactive),3.2e-06 (inactive),0.00448 (inactive),0.887% (inactive),-7.62% (inactive)
COc1cccc(-c2csc3nc[nH]c(=O)c23)c1,517,4.9% (inactive),-18.2% (inactive),98.7,-72.4% (inactive),97.9,-0.426 (inactive),-3.4e-05 (inactive),0.0038 (inactive),8.62% (inactive),2.24% (inactive)
CCN(CC)C(=O)COc1ccc2oc(C)c(C(=O)OC(C)C)c2c1,455,12.5% (inactive),-21.2% (inactive),108,-25.5% (inactive),126,-0.42 (inactive),3.2e-05 (inactive),0.00275 (inactive),2.59% (inactive),17.4% (inactive)
Cc1c(NC(=O)C(C)Oc2ncnc3ccccc23)c(=O)n(-c2ccccc2)n1C (stereo not drawn),547,-1.7% (inactive),-8.5% (inactive),78,-5.8% (inactive),111,-0.506 (inactive),-5e-05 (inactive),0.00757 (inactive),-7.59% (inactive),19.3% (inactive)
CC1(C)CC(=O)C=C(NCCN2CCN(C(=O)Nc3ccccc3)CC2)C1,730,-5.8% (inactive),0% (inactive),99.6,-2.1% (inactive),109,-0.412 (inactive),-4.4e-05 (inactive),0.0067 (inactive),-1.55% (inactive),-0.835% (inactive)
COc1ccc2c(c1)CCc1cc(C(=O)N3CCN(c4ccc(N5CCOCC5)nn4)CC3)sc1-2,583,5.5% (inactive),-28.1% (inactive),127,-61.7% (inactive),114,-0.499 (inactive),-1.1e-05 (inactive),0.00712 (inactive),2.81% (inactive),-42.5% (inactive)
CCOC(=O)N1CCC(N2C(=O)c3ccccc3C2Nc2ccccc2C)CC1 (stereo not drawn),568,5.8% (inactive),-4% (inactive),98.2,-22.5% (inactive),106,-0.531 (inactive),-3.2e-05 (inactive),0.00624 (inactive),3.88% (inactive),36.9% (inactive)
COc1ccc(NC(=O)C2CCCCN2S(=O)(=O)c2ccc(F)cc2)cc1 (stereo not drawn),630,3.7% (inactive),27.3% (inactive),76.6,-67.7% (inactive),105,-0.584 (inactive),-2.4e-05 (inactive),0.00664 (inactive),15.6% (inactive),42.2% (inactive)
CCOc1ccc(/C=N/n2cnnc2)cc1,442,-2.2% (inactive),-4.7% (inactive),89.4,17.6% (inactive),117,-0.402 (inactive),-9.1e-05 (inactive),0.00521 (inactive),8.22% (inactive),20.1% (inactive)
O=C(c1ncc[nH]1)c1ccccc1C(=O)N1CCOCC1,399,15.2% (inactive),27.9% (inactive),111,-232% (inactive),116,-0.515 (inactive),-0.000166 (inactive),0.00482 (inactive),-6.47% (inactive),4.36% (inactive)
COCCN(CC(=O)Nc1ccccc1C)S(=O)(=O)c1ccc(S(=O)(=O)N2CCCC2)cc1,404,-9.5% (inactive),-6.7% (inactive),103,-18.2% (inactive),69.8,-0.416 (inactive),-7.2e-05 (inactive),0.0043 (inactive),7.63% (inactive),13.5% (inactive)
